Assay [1] in a line: qHTS assay to identify small molecule antagonists of the glucocorticoid receptor (GR) signaling pathway - cell viability counter screen (AID 720693). Further: nearly all actives have a fitted effect of over 55% in size.
A short description of assay [2]: qHTS assay for identifying genotoxic compounds that show differential cytotoxicity against isogenic chicken DT40 cell lines with known DNA damage response pathways - wild type cell line (AID 743012). Further: nearly all actives have a fitted effect of over 60% in size. Further: potency means the concentration at half of the fitted maximal effect. The essentials:
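Wild type DT40, 300 cells/well, ~0.5 h settle at 37 C/5% CO2; compounds in DMSO added by pintool; 40 h at 37 C/5% CO2; CellTiter-Glo, 30 min RT; luminescence.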

The nature of assay [3]: qHTS assay for identifying genotoxic compounds that show differential cytotoxicity against isogenic chicken DT40 cell lines with known DNA damage response pathways - Rad54/Ku70 mutant cell line (AID 743015). Further: nearly all actives have a fitted effect of over 60% in size. Further: potency means the concentration at half of the fitted maximal effect.
Assay [4] is described as follows: qHTS assay to identify small molecule antagonists of the androgen receptor (AR) signaling pathway - cell viability counter screen (AID 743033; further: nearly all actives have a fitted effect of over 45% in size).
Assay [5] in a line: qHTS assay to identify small molecule antagonists of the androgen receptor (AR) signaling pathway using the MDA cell line - cell viability counter screen (AID 743041; further: nearly all actives have a fitted effect of over 45% in size). The essentials: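 Viability counter screen run alongside the AR antagonist reporter: cells seeded 5 h before compound, R1881 added, 16 h incubation at 37C without CO2, fluorescent CellTiter-Fluor signal quantified.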

Assay [6] is described as follows: qHTS assay to identify small molecule antagonists of the thyroid receptor (TR) signaling pathway (AID 743065). Further: nearly all actives have a fitted effect of over 55% in size. Further: potency means the concentration at half of the fitted maximal effect. Put shortly: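 GH3.TRE-Luc rat pituitary cells carrying two TR response elements driving luciferase were plated for 4 h, given compound plus 1 nM T3 (final), and incubated 23.5 h at 37 C. ONE-Glo luminescence measured reporter inhibition; CellTiter-Fluor fluorescence tracked cytotoxicity.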

For assay [7], the system named is thyroid hormone receptor (rat, GH3 cells). As to the kind of experiment: qHTS assay to identify small molecule agonists of the thyroid receptor (TR) signaling pathway (AID 743066; calls by dose curve).
Assay [8] concerns the target Estrogen receptor (Homo sapiens) (UniProt P03372). Nature of the assay: qHTS assay to identify small molecule antagonists of the estrogen receptor alpha (ER-alpha) signaling pathway (AID 743069; active means well fitted curve in the direction sought with a large enough effect in the signal ratio in the repeat runs, not every such curve was filed as active; the % refers to the signal ratio). The essentials:
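Estradiol-stimulated ER-alpha-UAS-bla HEK293 cells, 18 hr compound exposure at 37C. LiveBLAzer B/G substrate, 2 hr RT, fluorescence read.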

The nature of assay [9]: qHTS assay to identify small molecule antagonists of the estrogen receptor alpha (ER-alpha) signaling pathway - cell viability counter screen (AID 743074; calls by dose curve;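 further: HEK293 cells carrying ER-alpha-UAS-bla reporter stimulated with 17beta-estradiol; nearly all actives have a fitted effect of over 45% in size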).
Assay [10] has as its target Estrogen receptor (Homo sapiens) (UniProt P03372). Nature of the assay: qHTS assay to identify small molecule agonists of the estrogen receptor alpha (ER-alpha) signaling pathway (AID 743075; calls by dose curve;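 further: HEK293 GripTite cells with ER-alpha and UAS-driven beta-lactamase reporter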).
Assay [11] shares this target. Nature of the assay: qHTS assay to identify small molecule agonists of the estrogen receptor alpha (ER-alpha) signaling pathway using the BG1 cell line (AID 743079). Further: nearly all actives have a fitted effect of over 20% in size.
Assay [12] can be described thus: qHTS assay to identify small molecule antagonists of the estrogen receptor alpha (ER-alpha) signaling pathway using the BG1 cell line (AID 743080; calls by dose curve;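 further: BG1 cells stimulated with 17beta-estradiol alongside compound; series mostly up to about 70 µM; nearly all actives have a fitted effect of over 25% in size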). The essentials: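 After 5 days in phenol-red-free 10% charcoal-stripped FBS medium, BG1-Luc-4E2 cells were seeded, left 24 h at 37 C, co-treated with compounds and 17beta-estradiol for 21.5 h, then assayed for viability and luciferase.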

The nature of assay [13]: qHTS assay to identify small molecule antagonists of the estrogen receptor alpha (ER-alpha) signaling pathway using the BG1 cell line - cell viability counter screen (AID 743081).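 Further: compound given together with 17beta-estradiol as the ER stimulus; series mostly up to about 70 µM; nearly all actives have a fitted effect of over 45% in size.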
A further assay has as its target Aromatase (Homo sapiens) (UniProt P11511). As to the kind of experiment: qHTS assay to identify aromatase inhibitors (AID 743083). Further: series mostly up to about 70 µM; nearly all actives have a fitted effect of over 55% in size.
Assay [14] can be described thus: qHTS assay for identifying genotoxic compounds that show differential cytotoxicity against isogenic chicken DT40 cell lines with known DNA damage response pathways - Rev3 mutant cell line (AID 743014). Further: nearly all actives have a fitted effect of over 55% in size. Further: potency means the concentration at half of the fitted maximal effect.
A short description of assay [15]: qHTS assay to identify small molecule antagonists of the thyroid receptor (TR) signaling pathway - cell viability counter screen (AID 743064). Further: nearly all actives have a fitted effect of over 50% in size. Further: potency means the concentration at half of the fitted maximal effect. Put shortly: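 Viability of T3-stimulated (1 nM final) GH3.TRE-Luc cells is measured by CellTiter-Fluor fluorescence after 23.5 h compound exposure at 37 °C plus 30 min reagent incubation.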
The target of assay [16] is Androgen receptor (Homo sapiens) (UniProt P10275). Nature of the assay: qHTS assay to identify small molecule agonists of the androgen receptor (AR) signaling pathway (AID 743036; active means well fitted activation curve with a large enough effect in the signal ratio in the repeat runs, with a control signal flat, not every such curve was filed as active; the % refers to the signal ratio). Put shortly: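 Screening used 2,000 AR-bla HEK293 cells per well, treated 16 h at 37C with test compounds in DMSO alongside positive and DMSO-only controls; beta-lactamase activity was then read by LiveBLAzer B/G FRET fluorescence after 2 h at room temperature.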
Chain of Androgen receptor (Homo sapiens) (P10275 whole entry, looked up): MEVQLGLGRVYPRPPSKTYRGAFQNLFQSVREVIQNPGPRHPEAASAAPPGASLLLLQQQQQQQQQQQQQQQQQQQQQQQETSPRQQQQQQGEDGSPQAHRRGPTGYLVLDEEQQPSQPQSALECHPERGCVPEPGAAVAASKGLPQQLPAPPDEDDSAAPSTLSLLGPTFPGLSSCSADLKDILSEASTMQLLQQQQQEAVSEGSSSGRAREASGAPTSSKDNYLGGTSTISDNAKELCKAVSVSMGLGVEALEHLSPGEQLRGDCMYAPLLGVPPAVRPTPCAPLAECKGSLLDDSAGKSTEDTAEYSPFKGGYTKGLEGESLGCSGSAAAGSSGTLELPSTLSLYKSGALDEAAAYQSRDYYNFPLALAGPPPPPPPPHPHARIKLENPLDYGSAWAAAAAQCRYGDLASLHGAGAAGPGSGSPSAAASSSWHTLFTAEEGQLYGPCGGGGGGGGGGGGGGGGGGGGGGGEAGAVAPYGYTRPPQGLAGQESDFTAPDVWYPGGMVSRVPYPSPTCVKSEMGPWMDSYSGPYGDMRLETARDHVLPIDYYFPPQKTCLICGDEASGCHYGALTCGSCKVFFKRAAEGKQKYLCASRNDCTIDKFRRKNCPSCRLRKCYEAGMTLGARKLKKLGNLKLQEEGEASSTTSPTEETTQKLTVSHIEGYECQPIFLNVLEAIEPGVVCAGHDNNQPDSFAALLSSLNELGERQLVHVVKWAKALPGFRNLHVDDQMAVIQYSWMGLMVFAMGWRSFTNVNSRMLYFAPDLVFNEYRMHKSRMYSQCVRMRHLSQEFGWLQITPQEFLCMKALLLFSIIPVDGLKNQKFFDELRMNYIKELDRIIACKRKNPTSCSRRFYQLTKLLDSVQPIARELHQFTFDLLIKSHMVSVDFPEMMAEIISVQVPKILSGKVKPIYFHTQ

Assay [17] has the same target. As to the kind of experiment: qHTS assay to identify small molecule agonists of the androgen receptor (AR) signaling pathway using the MDA cell line (AID 743040; further: nearly all actives have a fitted effect of over 20% in size). Put shortly: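 Luminescence from ONE-Glo, read after 30 min at room temperature, reflects MMTV-driven luciferase in MDA-kb2 cells (AR- and GR-responsive). Treatment lasted 16 h at 37C, 0% CO2.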
The target is the same in assay [18]. As to the kind of experiment: qHTS assay to identify small molecule antagonists of the androgen receptor (AR) signaling pathway using the MDA cell line (AID 743042; further: nearly all actives have a fitted effect of over 55% in size). Put shortly:
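MDA-kb2 cells (human breast carcinoma, stably carrying an MMTV-luciferase reporter responsive to AR and GR) were plated at 3,000 cells/well and preincubated 5 hr at 37C, then given compound plus R1881 agonist for 16 h. ONE-Glo luminescence was read.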

Each structure is given as a SMILES string. Records with an inconclusive call do not appear. Activity calls are given as the source filed them. Unless noted, the call rests on the fitted dose curve; in most records, active means well fitted curve in the direction sought with a large enough effect in the repeat runs; inconclusive means weak or mixed curves; inactive means no such curve, though single readings can be large; an effect the other way counts as inactive or inconclusive.

Results on ten molecules are retold here after PubChem BioAssay (Tox21).

Chain of Aromatase (Homo sapiens) (P11511 whole entry, looked up): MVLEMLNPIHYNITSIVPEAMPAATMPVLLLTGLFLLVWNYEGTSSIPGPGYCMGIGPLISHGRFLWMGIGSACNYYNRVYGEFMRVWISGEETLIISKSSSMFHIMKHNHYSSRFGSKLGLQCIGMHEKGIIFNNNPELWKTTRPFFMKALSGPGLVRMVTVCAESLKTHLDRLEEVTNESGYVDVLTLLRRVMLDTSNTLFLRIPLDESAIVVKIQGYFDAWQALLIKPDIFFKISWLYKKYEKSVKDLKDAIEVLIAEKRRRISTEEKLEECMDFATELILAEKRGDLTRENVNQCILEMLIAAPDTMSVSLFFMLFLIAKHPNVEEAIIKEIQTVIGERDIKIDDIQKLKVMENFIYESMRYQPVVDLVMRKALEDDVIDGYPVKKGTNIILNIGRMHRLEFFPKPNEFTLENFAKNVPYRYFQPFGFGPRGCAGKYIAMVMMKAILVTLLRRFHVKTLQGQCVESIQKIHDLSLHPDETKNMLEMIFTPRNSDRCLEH
Chain of Estrogen receptor (Homo sapiens) (P03372 whole entry, looked up): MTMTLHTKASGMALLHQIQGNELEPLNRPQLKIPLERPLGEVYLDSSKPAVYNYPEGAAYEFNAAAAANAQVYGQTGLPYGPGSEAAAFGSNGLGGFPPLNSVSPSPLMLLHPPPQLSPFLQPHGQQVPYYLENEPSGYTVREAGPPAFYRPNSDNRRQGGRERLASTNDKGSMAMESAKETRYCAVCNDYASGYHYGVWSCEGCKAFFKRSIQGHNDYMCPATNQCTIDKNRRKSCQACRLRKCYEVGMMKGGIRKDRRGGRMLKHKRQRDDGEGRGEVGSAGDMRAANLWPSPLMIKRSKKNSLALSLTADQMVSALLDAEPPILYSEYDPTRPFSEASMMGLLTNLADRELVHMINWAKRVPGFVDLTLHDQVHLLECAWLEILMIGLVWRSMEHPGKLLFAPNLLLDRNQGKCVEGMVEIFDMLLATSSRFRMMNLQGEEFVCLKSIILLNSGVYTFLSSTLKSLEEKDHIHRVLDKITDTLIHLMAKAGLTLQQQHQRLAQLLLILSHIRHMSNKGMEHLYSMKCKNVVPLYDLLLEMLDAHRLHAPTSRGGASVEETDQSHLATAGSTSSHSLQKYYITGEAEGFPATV

For the molecule `CCCCCCCCCC#N`, the outcome in assay [1], in [4], in assay [7], in [10] and in assay [12] was inactive. The Potency result in assay [2], in assay [3], in assay [5], in assay [6], in assay [8] and in assay [9] was “inactive” each time. The Potency entry (in assay [11]; in [13]; in the assay with Aromatase (Homo sapiens)) was “inactive” each time.
Turning to `CCCCNC(=S)NCCCC`, the molecule was classed as inactive in assay [1], in assay [7], in [10] and in assay [12]. For the same molecule, the Potency in [2] was 48.6 µM (active); in assay [14], 34.4 µM (active). Moreover, the Potency entry in [5], in assay [15], in assay [6], in assay [8], in [9] and in assay [11] was “inactive” throughout. Moreover, the Potency result (in assay [13]; in the assay with Aromatase (Homo sapiens)) was “inactive” throughout.
For the molecule `CCCCCOc1ccc(C2SC(=O)NC2=O)cc1OCC` (stereo not given), the call in assay [1], in assay [4], in assay [16], in [18], in assay [10] and in [12] was inactive. For the same molecule, the Potency result in assay [2], in [3], in [17], in [5], in [15] and in assay [8] was “inactive” in each case. In addition, the Potency result in [9], in assay [11] and in assay [13] was “inactive” in each case. Also, the Potency in [6] is 2.37 µM (active).
As to `C=CCCC=C`, the molecule was called inactive in assay [1], in [4], in assay [7], in assay [10] and in [12]. The Potency entry in assay [2], in assay [3], in assay [5], in [6], in assay [8] and in [9] was “inactive” throughout. Also, the Potency entry (in assay [11]; in assay [13]; with Aromatase (Homo sapiens)) was “inactive” in each case.
For the molecule `CC(C)O`, the molecule was called inactive in assay [1], in [4], in assay [7], in assay [10] and in [12]. Besides, the Potency entry in [2], in assay [3], in assay [5], in [6], in assay [8] and in assay [9] was “inactive” throughout. Further, the Potency entry (in assay [11]; in assay [13]; in the assay with Aromatase (Homo sapiens)) was “inactive” each time.
As for `CCCCCCCCCCCCCCCCOP(=O)([O-])OCC[N+](C)(C)C`, the outcome in assay [1] was inactive. In addition, the Potency result (in assay [2]; in [14]; in assay [5]; in [9]; in [13]; with Aromatase (Homo sapiens)) was “inactive” throughout.
In the case of `O=C1CCCc2ccccc21`, the result in [1], in assay [4], in assay [7], in assay [10] and in assay [12] was inactive. The Potency entry in assay [2], in assay [3], in [5], in assay [15], in assay [6] and in assay [8] was “inactive” each time. The Potency result (in assay [9]; in assay [11]; in [13]; in the assay with Aromatase (Homo sapiens)) was “inactive” in each case.
For the molecule `CCCCNc1ccc(C(=O)OCCN(CC)CC)cc1`, the molecule was called inactive in [1], in assay [4], in assay [7], in assay [10] and in [12]. Moreover, in assay [2], the Potency was 2.37 µM (active). Besides, the Potency result (in assay [5]; in assay [8]; in [11]; in the assay with Aromatase (Homo sapiens)) was “inactive” in each case.
As to `CCC(=O)c1ccc2c(c1)N(CCCN(C)C)c1ccccc1S2`, the result in [1] and in [16] was inactive. Moreover, the Potency is 4.73 µM (active) in assay [2], 7.5 µM (active) in [3], 7.5 µM (active) in [15] and 7.5 µM (active) in [6]. In addition, the Potency entry in [17] and in assay [9] was “inactive” throughout.
With `O=C(O)c1cccc(Cl)c1Cl`, the call in assay [1], in assay [4], in assay [10] and in assay [12] was inactive. Also, the Potency entry in assay [2], in assay [3], in assay [5], in [15], in assay [8] and in [9] was “inactive” throughout. Besides, the Potency result (in [11]; in assay [13]; in the assay with Aromatase (Homo sapiens)) was “inactive” each time.
